{"source": "the supplement of paper PMC8728848", "binders": {"B1": {"name": "SJA (Sophora japonica) (protein)", "chain": "FLGLFNSGGYSSSYQIVAVEFDTYINEWDPKTRHIGIDINSINSTKTVTWGWENGEVAIVLISYKAATETLTVSLTYPSSQTSYILSAAVDLKSILPEWVRIGF"}}, "assay_in_all_cases": "glycan array binding signal (z-score within array); higher = stronger binding", "conditions_in_all_cases": "glycan notation: IUPAC condensed, linker removed", "key": {"[1]": {"molecular_target": "Fuc(a1-2)Gal(b1-3)GlcNAc(b1-3)[Neu5Ac(a2-6)Gal(b1-4)GlcNAc(b1-6)]Gal(b1-4)Glc", "summary_of_the_method": "(§1)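 The binding signal is a Z-score computed within each array and averaged over linkers. Arrays of the same protein sequence at different concentrations or buffers were also averaged together. Data originate from 3228 arrays in the Consortium for Functional Glycomics database, kept only where the protein sequence was available.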"}, "[2]": {"molecular_target": "Fuc(a1-2)Gal(b1-3)[Fuc(a1-4)]GlcNAc(b1-2)Man(a1-3)[Fuc(a1-2)Gal(b1-3)[Fuc(a1-4)]GlcNAc(b1-2)Man(a1-6)]Man(b1-4)GlcNAc(b1-4)[Fuc(a1-6)]GlcNAc(b1-4)[Fuc(a1-6)]GlcNAc", "summary_of_the_method": "as §1"}, "[3]": {"molecular_target": "Fuc(a1-2)[Gal(a1-3)]Gal(b1-3)GlcNAc(b1-2)Man(a1-3)[Fuc(a1-2)[Gal(a1-3)]Gal(b1-3)GlcNAc(b1-2)Man(a1-6)]Man(b1-4)GlcNAc(b1-4)GlcNAc", "summary_of_the_method": "as §1"}, "[4]": {"molecular_target": "Fuc(a1-2)[Gal(a1-3)]Gal(b1-4)GlcNAc", "summary_of_the_method": "as §1"}, "[5]": {"molecular_target": "Fuc(a1-2)[Gal(a1-3)]Gal(b1-4)GlcNAc(b1-2)Man(a1-3)[Fuc(a1-2)[Gal(a1-3)]Gal(b1-4)GlcNAc(b1-2)Man(a1-6)]Man(b1-4)GlcNAc(b1-4)GlcNAc", "summary_of_the_method": "as §1"}, "[6]": {"molecular_target": "Fuc(a1-2)[Gal(a1-3)]Gal(b1-4)GlcNAc(b1-3)GalNAc", "summary_of_the_method": "as §1"}, "[7]": {"molecular_target": "Fuc(a1-2)[Gal(a1-3)]Gal(b1-4)[Fuc(a1-3)]GlcNAc", "summary_of_the_method": "as §1"}, "[8]": {"molecular_target": "Fuc(a1-2)[GalNAc(a1-3)]Gal(b1-3)GalNAc(a1-3)[Fuc(a1-2)]Gal(b1-4)GlcNAc", "summary_of_the_method": "as §1"}, "[9]": {"molecular_target": "Fuc(a1-2)[GalNAc(a1-3)]Gal(b1-3)GalNAc(b1-3)Gal(a1-4)Gal(b1-4)Glc", "summary_of_the_method": "as §1"}, "[10]": {"molecular_target": "Fuc(a1-2)[GalNAc(a1-3)]Gal(b1-4)GlcNAc(b1-3)Gal(b1-4)GlcNAc(b1-3)Gal(b1-4)GlcNAc", "summary_of_the_method": "as §1"}, "[11]": {"molecular_target": "Fuc(a1-2)[GalNAc(a1-3)]Gal(b1-4)GlcNAc(b1-6)GalNAc", "summary_of_the_method": "as §1"}, "[12]": {"molecular_target": "Fuc(a1-3)[Gal(b1-4)]GlcNAc(b1-2)Man", "summary_of_the_method": "as §1"}, "[13]": {"molecular_target": "Fuc(a1-3)[Gal3S(b1-4)]GlcNAc6S", "summary_of_the_method": "as §1"}, "Gal(a1-3)Gal(b1-4)Glc": {"molecular_target": "Gal(a1-3)Gal(b1-4)Glc", "summary_of_the_method": "as §1"}, "Gal(a1-4)Gal(b1-4)Glc": {"molecular_target": "Gal(a1-4)Gal(b1-4)Glc", "summary_of_the_method": "as §1"}, "[14]": {"molecular_target": "Gal(b1-3)GlcNAc(a1-6)Gal(b1-4)GlcNAc", "summary_of_the_method": "as §1"}, "[15]": {"molecular_target": "Gal(b1-3)GlcNAc(b1-2)Man(a1-3)[Gal(b1-3)GlcNAc(b1-2)Man(a1-6)]Man(b1-4)GlcNAc(b1-4)[Fuc(a1-6)]GlcNAc", "summary_of_the_method": "as §1"}, "[16]": {"molecular_target": "Gal(b1-4)GlcNAc(b1-2)Man(a1-3)[Gal(b1-4)GlcNAc(b1-2)Man(a1-6)][GlcNAc(b1-4)]Man(b1-4)GlcNAc(b1-4)[Fuc(a1-6)]GlcNAc", "summary_of_the_method": "as §1"}, "[17]": {"molecular_target": "Gal(b1-4)GlcNAc(b1-2)Man(a1-6)Man(b1-4)GlcNAc(b1-4)GlcNAc", "summary_of_the_method": "as §1"}, "[18]": {"molecular_target": "Gal(b1-4)GlcNAc(b1-3)Gal(b1-4)GlcNAc", "summary_of_the_method": "as §1"}, "[19]": {"molecular_target": "Gal(b1-4)GlcNAc(b1-3)Gal(b1-4)GlcNAc(b1-3)Gal(b1-4)GlcNAc(b1-2)Man(a1-3)[Gal(b1-4)GlcNAc(b1-3)Gal(b1-4)GlcNAc(b1-3)Gal(b1-4)GlcNAc(b1-2)Man(a1-6)]Man(b1-4)GlcNAc(b1-4)GlcNAc", "summary_of_the_method": "as §1"}, "[20]": {"molecular_target": "Gal(b1-4)GlcNAc(b1-3)Gal(b1-4)GlcNAc(b1-3)Gal(b1-4)GlcNAc(b1-3)Gal(b1-4)GlcNAc(b1-3)Gal(b1-4)GlcNAc(b1-2)[Gal(b1-4)GlcNAc(b1-3)Gal(b1-4)GlcNAc(b1-3)Gal(b1-4)GlcNAc(b1-3)Gal(b1-4)GlcNAc(b1-3)Gal(b1-4)GlcNAc(b1-6)]Man(a1-6)[Gal(b1-4)GlcNAc(b1-3)Gal(b1-4)GlcNAc(b1-3)Gal(b1-4)GlcNAc(b1-3)Gal(b1-4)GlcNAc(b1-3)Gal(b1-4)GlcNAc(b1-2)Man(a1-3)]Man(b1-4)GlcNAc(b1-4)[Fuc(a1-6)]GlcNAc", "summary_of_the_method": "as §1"}, "[21]": {"molecular_target": "Gal(b1-4)GlcNAc(b1-6)GalNAc", "summary_of_the_method": "as §1"}, "Gal3S4S(b1-4)GlcNAc": {"molecular_target": "Gal3S4S(b1-4)GlcNAc", "summary_of_the_method": "as §1"}, "[22]": {"molecular_target": "GalNAc(a1-3)GalNAc(b1-3)Gal(a1-4)Gal(b1-4)GlcNAc", "summary_of_the_method": "as §1"}}, "note": "This excerpt belongs to a sample that is enriched for the strongest signals.", "data": [{"binder": "B1", "values": [{"measurement": "glycan array binding signal (z-score)", "setting": "[1]", "value": -0.155}, {"measurement": "glycan array binding signal (z-score)", "setting": "[2]", "value": -0.175}, {"measurement": "glycan array binding signal (z-score)", "setting": "[3]", "value": 4.34}, {"measurement": "glycan array binding signal (z-score)", "setting": "[4]", "value": 2.19}, {"measurement": "glycan array binding signal (z-score)", "setting": "[5]", "value": 4.98}, {"measurement": "glycan array binding signal (z-score)", "setting": "[6]", "value": 0.012}, {"measurement": "glycan array binding signal (z-score)", "setting": "[7]", "value": 6.46}, {"measurement": "glycan array binding signal (z-score)", "setting": "[8]", "value": -0.406}, {"measurement": "glycan array binding signal (z-score)", "setting": "[9]", "value": -0.202}, {"measurement": "glycan array binding signal (z-score)", "setting": "[10]", "value": 0.248}, {"measurement": "glycan array binding signal (z-score)", "setting": "[11]", "value": -0.199}, {"measurement": "glycan array binding signal (z-score)", "setting": "[12]", "value": -0.248}, {"measurement": "glycan array binding signal (z-score)", "setting": "[13]", "value": -0.061}, {"measurement": "glycan array binding signal (z-score)", "setting": "Gal(a1-3)Gal(b1-4)Glc", "value": -0.143}, {"measurement": "glycan array binding signal (z-score)", "setting": "Gal(a1-4)Gal(b1-4)Glc", "value": -0.134}, {"measurement": "glycan array binding signal (z-score)", "setting": "[14]", "value": -0.076}, {"measurement": "glycan array binding signal (z-score)", "setting": "[15]", "value": -0.007}, {"measurement": "glycan array binding signal (z-score)", "setting": "[16]", "value": -0.337}, {"measurement": "glycan array binding signal (z-score)", "setting": "[17]", "value": -0.334}, {"measurement": "glycan array binding signal (z-score)", "setting": "[18]", "value": -0.148}, {"measurement": "glycan array binding signal (z-score)", "setting": "[19]", "value": 2.39}, {"measurement": "glycan array binding signal (z-score)", "setting": "[20]", "value": 2.24}, {"measurement": "glycan array binding signal (z-score)", "setting": "[21]", "value": -0.118}, {"measurement": "glycan array binding signal (z-score)", "setting": "Gal3S4S(b1-4)GlcNAc", "value": -0.23}, {"measurement": "glycan array binding signal (z-score)", "setting": "[22]", "value": -0.341}]}]}
